# Shown is part of a subset that was picked to be rich in the strongest signals.
# Columns and labels:
# Experiment in all cases: glycan array binding signal (z-score within array); higher = stronger binding
# Details in all cases: glycan notation: IUPAC condensed, linker removed
# [1] = target: Fuc(a1-2)Gal(b1-3)GalNAc(b1-3)Gal
# Procedure, shortened: (§1)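 Negative Z-scores can be read as non-binding. The Z-score is calculated within each array and then averaged across arrays of one protein sequence at different concentrations or buffers and across linkers. Arrays, 3228 in all, were curated from the Consortium for Functional Glycomics database and kept only where the protein sequence was available.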
# [2] = target: Fuc(a1-2)Gal(b1-3)[Fuc(a1-4)]GlcNAc
# Procedure, shortened: as §1
# [3] = target: Fuc(a1-2)Gal6S(b1-3)GlcNAc6S
# Procedure, shortened: as §1
# [4] = target: Fuc(a1-2)Gal6S(b1-4)Glc6S
# Procedure, shortened: as §1
# [5] = target: Fuc(a1-2)[Gal(a1-3)]Gal(b1-3)GlcNAc(b1-2)Man(a1-3)[Fuc(a1-2)[Gal(a1-3)]Gal(b1-3)GlcNAc(b1-2)Man(a1-6)]Man(b1-4)GlcNAc(b1-4)[Fuc(a1-6)]GlcNAc
# Procedure, shortened: as §1
# [6] = target: Fuc(a1-2)[Gal(a1-3)]Gal(b1-4)GlcNAc(b1-6)GalNAc
# Procedure, shortened: as §1
# [7] = target: Fuc(a1-2)[GalNAc(a1-3)]Gal(b1-4)GlcNAc(b1-6)GalNAc
# Procedure, shortened: as §1
# [8] = target: Fuc(a1-2)[GalNAc(b1-3)]Gal
# Procedure, shortened: as §1
# [9] = target: Fuc(a1-3)[Gal3S(b1-4)]GlcNAc
# Procedure, shortened: as §1
# [10] = target: Fuc(a1-3)[Gal3S(b1-4)]GlcNAc6S
# Procedure, shortened: as §1
# [11] = target: Fuc(a1-3)[GalNAc(b1-4)]GlcNAc
# Procedure, shortened: as §1
# [12] = target: Gal(a1-3)Fuc(a1-2)Gal(b1-4)GlcNAc(b1-3)[Gal(a1-3)Fuc(a1-2)Gal(b1-4)GlcNAc(b1-6)]GalNAc
# Procedure, shortened: as §1
# [13] = target: Gal(a1-3)Gal(b1-4)GlcNAc(b1-3)GalNAc
# Procedure, shortened: as §1
# [14] = target: Gal(a1-4)Gal(b1-4)GlcNAc(b1-3)Gal(b1-4)Glc
# Procedure, shortened: as §1
# [15] = target: Gal(b1-3)GlcNAc(b1-3)GalNAc
# Procedure, shortened: as §1
# [16] = target: Gal(b1-3)[Fuc(a1-4)]GlcNAc(b1-2)Man(a1-3)[Gal(b1-3)[Fuc(a1-4)]GlcNAc(b1-2)Man(a1-6)]Man(b1-4)GlcNAc(b1-4)[Fuc(a1-6)]GlcNAc
# Procedure, shortened: as §1
# [17] = target: Gal(b1-4)GlcNAc(b1-3)Gal(b1-4)GlcNAc(b1-3)Gal(b1-4)GlcNAc(b1-2)Man(a1-3)[Gal(b1-4)GlcNAc(b1-3)Gal(b1-4)GlcNAc(b1-3)Gal(b1-4)GlcNAc(b1-2)Man(a1-6)]Man(b1-4)GlcNAc(b1-4)[Fuc(a1-6)]GlcNAc
# Procedure, shortened: as §1
# [18] = target: Gal(b1-4)GlcNAc(b1-3)Gal(b1-4)GlcNAc(b1-6)[Gal(b1-3)]GalNAc
# Procedure, shortened: as §1
# Gal3S(b1-4)Glc6S = target: Gal3S(b1-4)Glc6S
# Procedure, shortened: as §1
# Gal3S(b1-4)GlcNAc6S = target: Gal3S(b1-4)GlcNAc6S
# Procedure, shortened: as §1
# Gal3S4S(b1-4)GlcNAc = target: Gal3S4S(b1-4)GlcNAc
# Procedure, shortened: as §1
# Gal3S6S(b1-4)GlcNAc = target: Gal3S6S(b1-4)GlcNAc
# Procedure, shortened: as §1
# Gal3S6S(b1-4)GlcNAc6S = target: Gal3S6S(b1-4)GlcNAc6S
# Procedure, shortened: as §1
# Gal4S6S(b1-4)GlcNAc = target: Gal4S6S(b1-4)GlcNAc
# Procedure, shortened: as §1
# Gal6S(b1-3)GlcNAc6S = target: Gal6S(b1-3)GlcNAc6S
# Procedure, shortened: as §1
# Gal6S(b1-4)GlcNAc6S = target: Gal6S(b1-4)GlcNAc6S
# Procedure, shortened: as §1
binder,measurement,setting,value
KILRGVCKKIMRTFLRRISKDILTGKK [NK2 (Sus scrofa)],glycan array binding signal (z-score),[1],0.02
same,glycan array binding signal (z-score),[2],-0.178
same,glycan array binding signal (z-score),[3],2.03
same,glycan array binding signal (z-score),[4],2.24
same,glycan array binding signal (z-score),[5],0.527
same,glycan array binding signal (z-score),[6],0.282
same,glycan array binding signal (z-score),[7],-1.05
same,glycan array binding signal (z-score),[8],-0.991
same,glycan array binding signal (z-score),[9],0.36
same,glycan array binding signal (z-score),[10],1.58
same,glycan array binding signal (z-score),[11],0.101
same,glycan array binding signal (z-score),[12],-0.533
same,glycan array binding signal (z-score),[13],0.826
same,glycan array binding signal (z-score),[14],0.785
same,glycan array binding signal (z-score),[15],-0.33
same,glycan array binding signal (z-score),[16],-0.004
same,glycan array binding signal (z-score),[17],0.462
same,glycan array binding signal (z-score),[18],2.04
same,glycan array binding signal (z-score),Gal3S(b1-4)Glc6S,1.67
same,glycan array binding signal (z-score),Gal3S(b1-4)GlcNAc6S,4.29
same,glycan array binding signal (z-score),Gal3S4S(b1-4)GlcNAc,2.81
same,glycan array binding signal (z-score),Gal3S6S(b1-4)GlcNAc,2.92
same,glycan array binding signal (z-score),Gal3S6S(b1-4)GlcNAc6S,3.98
same,glycan array binding signal (z-score),Gal4S6S(b1-4)GlcNAc,2.26
same,glycan array binding signal (z-score),Gal6S(b1-3)GlcNAc6S,3.16
same,glycan array binding signal (z-score),Gal6S(b1-4)GlcNAc6S,2.85

# Source: the supplement of paper PMC8728848
